Our source for the growth values is PubChem BioAssay (NCI).

Among the test systems are SK-MEL-2 melanoma; EKVX NSCLC; SN12C renal; UO-31 renal; TK-10 renal; A498 renal; CCRF-CEM leukemia; MOLT-4 leukemia; SR leukemia; RPMI-8226 leukemia; OVCAR-8 ovarian; OVCAR-5 ovarian; OVCAR-4 ovarian; SK-OV-3 ovarian; IGROV1 ovarian; OVCAR-3 ovarian; HS 578T breast; NCI/ADR-RES ovarian.
What all share (experiment): NCI-60 one-dose screen, 48 h (100 = growth as untreated, 0 = no growth, -100 = all killed)
What all share (settings): 10 µM unless noted

This is part of a sample that, as a whole, favours compounds with a hit. Of some 83,000 tested, about 20% had one in any assay.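 The endpoint reported here, percent growth, reads 100 for growth as untreated, 0 for no net growth and -100 for all cells dead.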 Unmarked numbers belong to inactive results. The source made the active and inactive calls. The calls were made as follows: active = growth percent below 10; inactive = the rest.

Take `O=C(Nc1cccc([N+](=O)[O-])c1)Nc1cccc([N+](=O)[O-])c1`: the growth in the assay on SK-MEL-2 melanoma was 53.9%; in the assay with EKVX NSCLC, 50.4%; in the assay with SN12C renal it was 70.3%; with UO-31 renal, 46.6%; in the assay with TK-10 renal it was 39%; in the assay with A498 renal it was 33.1%. Also, the growth is 15.5% in the assay on CCRF-CEM leukemia; 9.18% (active) in the assay on MOLT-4 leukemia; 38.2% in the assay with SR leukemia; 12.4% in the assay on RPMI-8226 leukemia; 63.3% in the assay on OVCAR-8 ovarian; 89.6% in the assay on OVCAR-5 ovarian. For the same compound, the growth with OVCAR-4 ovarian was 39.3%; with SK-OV-3 ovarian it was 87.6%; in the assay with IGROV1 ovarian, 63.6%; with OVCAR-3 ovarian, 27.6%; in the assay on HS 578T breast, 94.6%; with NCI/ADR-RES ovarian it was 52.1%.
Take `CC(C)(c1ccc(OCC(O)CNCc2ccco2)cc1)c1ccc(OCC(O)CNCc2ccco2)cc1` (centres undefined): the growth in the assay on SK-MEL-2 melanoma was 94.4%; in the assay on EKVX NSCLC, 92.1%; in the assay on SN12C renal, 87.6%; in the assay with UO-31 renal, 66.3%; with TK-10 renal, 93.1%; in the assay on A498 renal, 68.9%. Also, the growth in the assay on CCRF-CEM leukemia was 72.9%; in the assay with MOLT-4 leukemia, 67.1%; in the assay on SR leukemia, 31.5%; in the assay on RPMI-8226 leukemia, 64.8%; in the assay on OVCAR-8 ovarian it was 92.3%; with OVCAR-5 ovarian, 101%. Also, the growth in the assay on OVCAR-4 ovarian was 96%; in the assay with SK-OV-3 ovarian, 105%; with IGROV1 ovarian, 86.3%; in the assay on OVCAR-3 ovarian, 83%; in the assay with HS 578T breast, 75.7%; with NCI/ADR-RES ovarian it was 93.2%.
For the compound `COc1cc(Cn2cc3c(c2)-c2onc(CO)c2CC3)cc(OC)c1OC`, the growth was 90.2% in the assay on SK-MEL-2 melanoma; 90.3% in the assay with EKVX NSCLC; 94.3% with SN12C renal; 68.4% with UO-31 renal; 96.4% in the assay with TK-10 renal; 97.5% in the assay with A498 renal. Further, the growth is 91.3% in the assay on CCRF-CEM leukemia; 95.8% with MOLT-4 leukemia; 71.8% in the assay with SR leukemia; 79.1% with RPMI-8226 leukemia; 98.7% with OVCAR-8 ovarian; 103% in the assay on OVCAR-5 ovarian. Moreover, the growth with OVCAR-4 ovarian was 98%; in the assay with SK-OV-3 ovarian it was 112%; with IGROV1 ovarian it was 96.6%; in the assay on OVCAR-3 ovarian it was 99.4%; with HS 578T breast it was 80.3%; with NCI/ADR-RES ovarian, 93.8%.
For `N#Cc1c2c(c(N)[nH]c1=O)C(=O)NC2(O)c1ccccc1` (centres undefined), the growth in the assay on SK-MEL-2 melanoma is 97.9%; in the assay with EKVX NSCLC, 98.1%; in the assay on SN12C renal, 113%; in the assay on UO-31 renal it was 89.1%; in the assay with TK-10 renal, 93%; with A498 renal, 106%. The growth with CCRF-CEM leukemia is 100%; in the assay with MOLT-4 leukemia it was 95.4%; with SR leukemia, 93.1%; in the assay with RPMI-8226 leukemia it was 107%; in the assay on OVCAR-8 ovarian, 106%; in the assay with OVCAR-5 ovarian, 111%. Moreover, the growth with OVCAR-4 ovarian was 117%; in the assay with SK-OV-3 ovarian it was 103%; with IGROV1 ovarian, 109%; with OVCAR-3 ovarian, 102%; in the assay on HS 578T breast, 111%; with NCI/ADR-RES ovarian it was 105%.
Take `Nc1nc(-c2cc3c(cc2Cl)NC(=O)/C3=C/c2ccc(Cl)cc2)cs1`: the growth in the assay with SK-MEL-2 melanoma is 36.6%; in the assay with EKVX NSCLC it was 35.3%; in the assay with SN12C renal it was 48.8%; in the assay with UO-31 renal, 54.3%; with TK-10 renal it was 82.3%; in the assay on A498 renal, 74.8%. In addition, the growth in the assay on CCRF-CEM leukemia is 19%; with MOLT-4 leukemia it was 15.5%; with SR leukemia it was 13.8%; with RPMI-8226 leukemia, 31.9%; with OVCAR-8 ovarian, 50.8%; in the assay on OVCAR-5 ovarian, 92%. The growth was 48.6% with OVCAR-4 ovarian; 71.8% in the assay on SK-OV-3 ovarian; 34.9% in the assay with IGROV1 ovarian; 32.8% with OVCAR-3 ovarian; 48.1% in the assay with HS 578T breast; 74.5% with NCI/ADR-RES ovarian.
For `CCCC(C)(C)COC(=O)c1cccc(N)c1`, the growth is 88% with SK-MEL-2 melanoma; 101% with EKVX NSCLC; 98.4% in the assay with SN12C renal; 69.2% in the assay with UO-31 renal; 84.5% in the assay on TK-10 renal; 88.6% in the assay on A498 renal. In addition, the growth in the assay on CCRF-CEM leukemia was 88.5%; in the assay with MOLT-4 leukemia it was 56%; in the assay on SR leukemia, 92.8%; in the assay on RPMI-8226 leukemia, 108%; with OVCAR-8 ovarian, 84.2%; with OVCAR-5 ovarian it was 114%. In addition, the growth in the assay with OVCAR-4 ovarian was 117%; in the assay on SK-OV-3 ovarian, 94.1%; with IGROV1 ovarian it was 103%; in the assay on OVCAR-3 ovarian, 102%; in the assay with HS 578T breast, 99.3%; in the assay with NCI/ADR-RES ovarian, 102%.
Turning to `O=C(O)c1ccc(-n2cc(/C=N/Nc3ccc(F)cc3)c(-c3cccc(C(F)(F)F)c3)n2)cc1`, the growth with SK-MEL-2 melanoma is 70.1%; in the assay with EKVX NSCLC, 70.8%; in the assay on SN12C renal, 86.9%; in the assay with UO-31 renal, 45.6%; with TK-10 renal, 91.9%; in the assay with A498 renal, 69%. Further, the growth in the assay on CCRF-CEM leukemia was 33.7%; in the assay with MOLT-4 leukemia, 36.5%; in the assay with SR leukemia it was 87%; in the assay with RPMI-8226 leukemia, 47.2%; in the assay with OVCAR-8 ovarian, 78.4%; in the assay on OVCAR-5 ovarian, 78.2%. The growth is 92.4% in the assay on OVCAR-4 ovarian; 94.6% with SK-OV-3 ovarian; 74.8% in the assay with IGROV1 ovarian; 70.8% with OVCAR-3 ovarian; 89.2% in the assay with HS 578T breast; 65.2% in the assay with NCI/ADR-RES ovarian.
Regarding `CCOC(=O)C1=C(N)Oc2cc(OC)ccc2C1c1ccc(F)c(F)c1` (centres undefined), the growth in the assay on SK-MEL-2 melanoma was 11.8%; with EKVX NSCLC, 40.1%; with SN12C renal, 47.1%; in the assay with UO-31 renal, 44.2%; in the assay on TK-10 renal, 63.3%; in the assay with A498 renal, 4.52% (active). The growth was 20.4% in the assay with CCRF-CEM leukemia; 28.6% in the assay on MOLT-4 leukemia; 12.7% in the assay with SR leukemia; 6.63% (active) with RPMI-8226 leukemia; 36% in the assay with OVCAR-8 ovarian; 56.9% with OVCAR-5 ovarian. Besides, the growth was 69.4% with OVCAR-4 ovarian; 22.8% in the assay with SK-OV-3 ovarian; 54.1% in the assay on IGROV1 ovarian; 17.7% in the assay with OVCAR-3 ovarian; 28.4% with HS 578T breast; 25.5% with NCI/ADR-RES ovarian.
